A selection: hits, their analogues and other compounds. The true share with any hit is near 7.5%.
ELG1 genotox – inducers of genotoxicity in HEK293T ELG1-luciferase cells; HEK293T ELG1-luciferase reporter, luminescence, 16 h; Potency, µM (top dose mostly 46 µM), without a hit: at the top dose activity change, positive = activation, usual class: activators; actives 1.3% (n = 330,000); AID 504466; further: % of control where 0% means no effect; nearly all actives have a fitted effect of over 60% in size
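ELG1-luciferase HEK293T cells, 2,000/well; compound pinned in; 16 hr, 37 °C, 5% CO2; ONE-Glo, 30 min RT; luminescence on CCD imager.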
Rab9 promoter act – activates the Rab9 promoter. AID 485297. actives 2.8% (n = 320,000). Huh7 Rab9 promoter-luciferase reporter, luminescence, 24 h. Potency, µM (doses to about 9.22 µM), for the others: at the highest dose activation, negative = inhibition, usual class: activators; further: % of control where 0% means no effect; nearly all actives have a fitted effect of over 60% in size
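Stable Rab9-luc Huh7, 1500 cells/well, 2 h settle; cmpd in DMSO, 24 h, 37 °C/5% CO2; luciferase reagent 10 min RT; luminescence.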
SMN2 splice enh – enhancers of SMN2 splice variant expression. HEK293 SMN2-luciferase splicing reporter, luminescence, 30-36 h. Potency, µM (titrated, usually from 46.1 µM), for inactives: at the top dose activity change, positive = activation, actives largely listed as activators. actives 2.8% (n = 210,000); further: % of control where 0% means no effect; nearly all actives have a fitted effect of over 55% in size
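qHTS luciferase splicing reporter: luminescence rises when SMN2 exon 7 is included in transfected HEK293 cells. Compound exposure lasted 30-36 h at 37C, with 4.5 mM final sodium butyrate as control, followed by a ONE-Glo read.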
NPC1 promoter act – NPC1 promoter activation; Huh7 NPC1 promoter luciferase reporter, 24 h; actives 2.4% (n = 320,000); Potency, µM (top dose mostly 9.22 µM), inactives show at the highest dose activation, usual class: activators; further: % of control where 0% means no effect; nearly all actives have a fitted effect of over 60% in size
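Luciferase expression driven by the NPC1 promoter was measured in stably transfected Huh7 cells after a 24 h compound incubation, using a luciferase reagent and a luminescence read.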
FLuc counter – firefly luciferase modulation, counter-screen for miR-21 project; P08659; purified FLuc, Km substrates, luminescence inhibition; actives 6.9% (n = 360,000); Potency, µM (titrated, usually from 57.5 µM), inactives show at the highest dose activity change, negative = inhibition, hits mostly inhibitors;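 further: plate controls were vehicle for no effect and reference inhibitor for full effect; nearly all actives have a fitted effect of over 55% in size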
Target sequence (P08659 whole entry, looked up): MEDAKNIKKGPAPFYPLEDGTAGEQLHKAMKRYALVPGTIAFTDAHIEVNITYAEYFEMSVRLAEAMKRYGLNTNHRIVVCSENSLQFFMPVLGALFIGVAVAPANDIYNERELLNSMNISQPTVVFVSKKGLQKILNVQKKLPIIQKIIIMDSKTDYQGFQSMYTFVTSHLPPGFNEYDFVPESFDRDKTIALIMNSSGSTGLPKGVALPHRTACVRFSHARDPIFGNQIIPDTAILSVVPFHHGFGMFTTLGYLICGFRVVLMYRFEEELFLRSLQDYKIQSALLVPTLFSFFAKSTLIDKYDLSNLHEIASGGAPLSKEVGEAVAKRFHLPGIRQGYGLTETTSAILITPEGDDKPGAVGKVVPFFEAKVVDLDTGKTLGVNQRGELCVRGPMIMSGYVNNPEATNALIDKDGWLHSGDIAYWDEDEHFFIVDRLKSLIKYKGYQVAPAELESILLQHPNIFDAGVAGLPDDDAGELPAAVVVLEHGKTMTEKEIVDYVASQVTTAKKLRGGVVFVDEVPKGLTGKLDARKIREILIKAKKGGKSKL
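Biochemical qHTS of compounds, final roughly 60 µM downward over six points, against 10 nM purified firefly luciferase using Km concentrations of substrates (10 uM D-luciferin, 10 uM ATP) in Tris acetate pH 7.5 buffer; luminescence output.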
Luc counter – blocks Kinase-Glo luciferase, a counter-screen artifact. Q27757. Kinase-Glo luciferase, ATP luminescence, 8 min. Potency, µM (titrated, usually from 38.3 µM), without a hit: top-dose activity change, negative = inhibition, usual class: inhibitors. actives 0.28% (n = 200,000). AID 1379; further: on the % scale 0 is the no-effect control and ±100 the full control effect; nearly all actives have a fitted effect of over 60% in size
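Inhibition of Kinase-Glo luciferase light generation was assessed at 10 uM ATP in pH 7.2 imidazole buffer, with luminescence measured after eight minutes at ambient temperature.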
Numbers without * were called inactive; u = inconclusive; x = not tested or not shown; [ ] = another dose, or the depositor's remark. The call rests on the fitted dose curve; in most records, active means well fitted curve in the direction sought with a large enough effect; inconclusive means small, poorly fitted or top-dose-only effect, or another doubt; inactive means no such curve, though single readings can be large; an effect the other way counts as inactive or inconclusive. Potency means the concentration at half of the fitted maximal effect.

SMILES | ELG1 genotox | Rab9 promoter act | SMN2 splice enh | NPC1 promoter act | FLuc counter | Luc counter
Cc1ccc(CSc2nc3cccnc3n2Cc2ccc(C(=O)NC3CCCCC3)cc2)cc1 | x | x | x | x | 0.338µM* | x
CCOc1ccc2cc(C#N)c(SCC(=O)N3CCOCC3)nc2c1 | 2.59µM* | 3.98µM* | 35.6% | 3.98µM* | u | 18.7%
COc1ccc2c(c1)C(=NNc1ccc(C(=O)O)cc1)c1cc(OC)ccc1-2 | 2.0% | 7.1% | x | 2.3% | 6.01µM* | x
Cc1ccc(/C=N/Nc2ccccn2)s1 | u | u | x | u | 10.7µM* | x
O=C(CN1CCN(c2nc(-c3ccccc3)cs2)CC1)Nc1ccc2c(c1)OCO2 | 0.8% | 0.4% | -16.1% | -4.1% | 7.5% | -0.1%
COc1ccc(SCCN2CC[C@@H](C)CCC2=O)cc1 | 6.9% | 17.9% | x | 15.2% | u | x
CN(C)C(=O)CSc1nnc(C23CC4CC(CC(C4)C2)C3)o1 | 9.2µM* | 3.16µM* | u | u | u | 0.0%
CC(=O)c1ccccc1NS(C)(=O)=O | 0.8% | 1.5% | -3.6% | 1.1% | -1.9% | -1.9%
COc1ccc(-c2nn(-c3ccccc3)cc2/C=N/Nc2ccc(Cl)c(C(=O)O)c2)cc1OC | 10.0% | 0.7% | x | 1.8% | 13.5µM* | x
Cc1nc2c(-c3ccccc3)cnn2c(N2CCOCC2)c1C | 6.51µM* | 1.26µM* | x | 2.51µM* | 3.01µM* | x
CC(C)n1c(NCc2nc3ccccc3n2C)nc2ccccc21 | -2.4% | 1.6% | -3.2% | -0.3% | -18.4% | 5.7%
CC(=O)Nc1ccc(Nc2cc(C)nc3c(-c4ccccc4)cnn23)cc1 | 1.46µM* | u | -32.6% | u | 5.36µM* | 2.1%
CC(C)(C)c1ccc(/C=C2\CCn3c2nc2cc(C(=O)O)ccc2c3=O)cc1 | 4.0% | -4.4% | x | -1.6% | -5.2% | x
COc1ccc(-c2cccc(NS(=O)(=O)c3ccc(NC(C)=O)cc3)c2)nn1 | x | x | x | x | -10.8% | x
O=C1c2nc3cc(-c4ccco4)[nH]n3c(=O)c2CN1C1CCCCC1 | u | 14.4% | x | 28.4% | 2.39µM* | x
CC(C)OC(=O)CSc1nc2cc3c(cc2cc1C#N)OCO3 | u | u | u | 3.98µM* | -0.4% | -0.2%
CN1CCN(c2ccc(NC(=O)c3ccco3)cc2Cl)CC1 | 8.2µM* | 0.631µM* | x | 0.398µM* | 4.78µM* | x
Cn1c(=O)n(C)c2cc(NS(=O)(=O)c3ccc(Br)cc3)c(NCc3ccccc3)cc21 | x | x | 7.08µM* | x | u | x
CCOc1ccccc1Nc1nc(-c2cccc(Cl)c2)c2c(n1)-c1ccccc1OC2 | x | x | x | x | 10.7µM* | x
Cc1ncc(CO)c(/C=N/NC(=O)c2ccc(O)cc2)c1O | 0.4% | -0.6% | u | -4.0% | u | 3.3%
O=C(NCc1ccco1)c1cccn2c(=O)c3cc4ccccc4cc3nc12 | u | 23.4% | u | 1.1% | -6.0% | 0.1%
CC(=O)N1CCCc2cc(S(=O)(=O)N3CCN(c4ccc(F)cc4)CC3)ccc21 | x | x | x | x | -5.7% | x
CC(=O)Nc1cccc(C(=O)N/N=C/c2ccc(C)o2)c1 | -0.9% | -5.4% | -22.2% | -5.5% | -3.2% | 0.1%
Cc1ccc(C)c(Nc2nc(-c3cccnc3)cs2)c1 | -6.7% | -0.2%[1.84 µM] | x | 12.6% | u | x
Nc1nc(Nc2ccccc2)sc1C(=O)c1ccccc1 | -3.2% | u | x | 2.51µM* | 19µM* | x
CC1=C(C(=O)Nc2ccccc2)C(c2cccnc2)n2nc(SCc3ccccc3Cl)nc2N1 (stereo not given) | x | x | 1.4% | x | -1.0% | x
COC(=O)c1ccc(-c2nc3cc(N)ccc3o2)cc1 | u | u | u | 21.6% | 1.2µM* | -6.9%
COc1ccccc1CCNC(=O)C(=O)NCC1OCCN1S(=O)(=O)c1ccc2c(c1)OCCO2 (stereo not given) | -10.0% | -0.2% | x | -0.5% | -13.4% | x
NNc1nncc2ccccc12 | x | 2.31µM* | 12.6µM* | 2.59µM* | x | -8.6%
Cc1ccccc1Nc1c(-c2ccc(Cl)cc2)nc2c(C)cccn12 | x | x | -8.9% | x | -0.1% | x
